Reference: ChEMBL document CHEMBL3988442, “University of Dundee, Small-Polar-MMV Screening Library” (2021)

Experiments:
[1] = target: T1, Aspartate--tRNA(Asp/Asn) ligase (Mycobacterium tuberculosis (strain ATCC 25618 / H37Rv)) (UniProt P9WFW3); assay: Assay for Asp RNA synthetase-1 from Mycobacterium tuberculosis; assay type: functional; design: scale not given: direction of the effect not stated beside the values; conditions: 30 µM; further: in the data most compounds retested in dose-response had high values
T1 sequence (whole entry): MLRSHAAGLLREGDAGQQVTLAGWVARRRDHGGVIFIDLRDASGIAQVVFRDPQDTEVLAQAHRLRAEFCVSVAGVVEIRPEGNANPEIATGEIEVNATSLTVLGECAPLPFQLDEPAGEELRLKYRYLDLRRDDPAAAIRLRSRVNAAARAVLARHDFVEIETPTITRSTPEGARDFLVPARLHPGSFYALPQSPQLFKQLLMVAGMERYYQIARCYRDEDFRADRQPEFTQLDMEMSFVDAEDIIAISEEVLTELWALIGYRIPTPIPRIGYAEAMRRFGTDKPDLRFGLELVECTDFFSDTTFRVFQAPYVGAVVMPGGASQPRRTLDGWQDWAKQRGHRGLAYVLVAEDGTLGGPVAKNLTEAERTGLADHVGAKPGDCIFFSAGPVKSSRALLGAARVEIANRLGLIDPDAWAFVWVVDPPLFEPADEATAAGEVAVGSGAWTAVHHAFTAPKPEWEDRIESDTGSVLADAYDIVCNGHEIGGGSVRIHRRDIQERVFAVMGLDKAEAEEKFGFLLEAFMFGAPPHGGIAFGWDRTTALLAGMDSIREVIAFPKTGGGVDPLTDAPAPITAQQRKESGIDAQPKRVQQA

[2] = target: Shiga toxin 2 (Escherichia coli O157:H7) (UniProt P09385+P09386); assay: E. coli 0.157:H7 Shiga Toxin SOP - stx2 screening assay; assay type: functional; design: scale not given: direction of the effect not stated beside the values; conditions: 30 µM

SMILES	Percent Effect [1]	Percent Effect [2]
Cc1nc(CCCNC(=O)C2CC(=O)N(C3CC3)C2)sc1C (stereo not given)	3.67%	-28.3%
COCCN1C[C@H]2CC[C@@]3(N=C(C)N(CC4CC4)C3=O)[C@H]2C1	4.94%	-12.7%
O=C(Nc1cnn(CCN2CCOCC2)c1)c1ccccn1	-1.48%	19.4%
CC(NC(=O)NCc1cc[nH]n1)c1ccc2c(c1)CCC(=O)N2 (stereo not given)	-1.15%	-11.9%
COCCN1C(=O)C[C@@H]2[C@H]1CCN2C(=O)COc1ccccc1	-2.36%	-1.37%
O=S(=O)(N(Cc1ccccn1)C1CC1)N1CCCC1c1ccco1 (stereo not given)	2.62%	-10.3%
CN(C)CCOCC1CN(Cc2ccsc2)Cc2ccnn2C1 (stereo not given)	-0.625%	3.55%
O=C(CCc1ccccc1F)NS(=O)(=O)c1ccc2c(c1)OCCCO2	2.29%	-13.9%
COCC1CCN(C(=O)c2cccc(S(=O)(=O)NC3CCCC3)c2)C1 (stereo not given)	-0.437%	-4.97%
CCN(CC)c1ccc(C(=O)N(C)Cc2c(C)noc2C)cn1	3.51%	32.5%
COCCC(=O)N1CCC2(COCc3c(C)nc(NCC4CC4)nc32)C1 (stereo not given)	1.96%	0.582%
O=C(Cc1c[nH]c2ccccc12)N1CCC(Nc2cccnn2)CC1	1.83%	-4.79%
Fc1cccc(-c2nc(CN3CCOC(Cn4cncn4)C3)co2)c1 (stereo not given)	-4%	1.8%
Cc1noc(C)c1CNC(=O)N1CCC(CO)CC1	2.21%	-4.58%
CCS(=O)(=O)NCCNC(=O)c1cc(Cl)c2c(c1)OCCCO2	5.01%	-2.3%
CC(NC(=O)NCCCN(C)S(C)(=O)=O)c1cccc(Cl)c1 (stereo not given)	1.12%	-9.29%
O=C(Cn1cccnc1=O)NCCc1ccc2c(c1)OCCO2	2.57%	-33.8%
CCc1ncc(CN(C)C(=O)Nc2cccnc2N2CCCC2)s1	2.75%	-14.5%
CS(=O)(=O)N1CCCC12CCCN(S(=O)(=O)c1ccc(F)cc1)C2 (stereo not given)	-6.05%	7.82%
CCc1nc(C2CCCN2C(=O)c2ccc3c(c2)nnn3CC)no1 (stereo not given)	-5.04%	1.14%
CCC1CN(C(=O)c2ccc(Cl)cc2O)CCN1C(C)C (stereo not given)	-3.56%	5.13%
CO[C@H]1CCN(S(=O)(=O)c2cn(C)cn2)[C@H]1Cc1cccnc1	-0.175%	-10.2%
O=C(COC(=O)Cc1cccs1)NCc1cccc(NC(=O)C2CC2)c1	-1.66%	28%

SMILES	Percent Effect [1]	Percent Effect [2]
Cc1csc(CNC(=O)NCC(O)c2cccc(Cl)c2)n1 (stereo not given)	3.71%	-10.8%
COc1ncc(C2(O)CCN(Cc3c(F)cccc3F)CC2)c(OC)n1	2.49%	71.8%
NC(=O)c1ccc(CN2CCCC(N3CCCC3)C2)cc1 (stereo not given)	-1.17%	-4.76%
Cc1ccc(O)c(CNC2CCc3nc(C(C)C)nn3C2)n1 (stereo not given)	2.88%	1.45%
O=C1[C@H]2CN(c3ncccn3)C[C@H]2CN1Cc1ccncc1	0.211%	-21.9%
COc1ncccc1CNC(=O)NCCNC(=O)c1ccco1	-10.1%	-25%
CC(C)c1nn(C)c(Cl)c1CNC1CCOc2ccccc21 (stereo not given)	1.57%	27.5%
COc1ccc(CCNC(=O)C2CCC(Cn3cnnn3)CC2)cc1 (stereo not given)	-2.03%	-4.05%
CCc1ccc(NC(=O)C2OC(c3cccs3)=NN2C(C)=O)cc1 (stereo not given)	-1.78%	-90%
CS(=O)(=O)N[C@@H]1CCO[C@]2(CCN(C(=O)C3=CCCC3)C2)C1	3.41%	-0.907%
c1ccc(CN2CC[C@@H]3O[C@@H](COCC4CCOCC4)CC[C@@H]32)nc1	7.81%	-21.9%
c1ccc2sc(CN3CCCC3c3noc(C4CC4)n3)nc2c1 (stereo not given)	-1.34%	3.03%
c1ccc(CNC2CCc3ncnn3C2)nc1 (stereo not given)	-0.856%	-65.4%
Cc1ncc(CNC(=O)Cc2ccc(Cl)cc2)c(C2CCCN2C)n1 (stereo not given)	0.551%	15.8%
Cc1ccc(OCC(=O)NS(=O)(=O)c2cccnc2)cc1C	-2.57%	26.6%
COc1cc(CCC(=O)NCC2CCCN2C)ccc1OCC(F)(F)F (stereo not given)	1.43%	22.2%
Cc1nnc(NCC2(c3ccc(Cl)cc3Cl)CCOCC2)c(C#N)c1C	1.93%	-16.4%
CCNC(=O)[C@@H]1C[C@H](NC(=O)c2cncnc2C)CN1CCCSC	-2.78%	-8.54%
CC(=O)N1CCC(c2ccnc(Nc3cncnc3)n2)C1 (stereo not given)	-0.956%	-11.8%
FC(F)(F)Cc1noc(CN2CCCC2c2noc(C3CC3)n2)n1 (stereo not given)	8.91%	16.4%
Cc1ncsc1CN1C[C@@H]2COC[C@]2(COc2ccc(C#N)cn2)C1	-0.365%	-16.3%
CCS(=O)(=O)N(C)C(=O)c1cc(C)n(-c2cccc(OC)c2)c1C	-6.83%	-4.96%
